Assay results published in PubChem BioAssay (NCI).
About 83,000 compounds went through this panel and 20% of them were active in at least one assay; those are over-represented in the sample as a whole.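 Each cell line was grown in a 96-well plate and treated with one concentration of compound for 48 hours. Values below 10 were considered active.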 Calls of active or inactive are those of the source.

The compounds below were run on HCT-116 colon (assay: NCI-60 one-dose screen, 48 h (100 = growth as untreated, 0 = no growth, -100 = all killed)). Settings: 10 µM unless noted.
COc1ccc2nc3cc(Cl)ccc3c(N3CCN(c4ccnc(N5CCN(C)CC5)n4)CC3)c2c1 was tested, and the growth was -62.4% (active). In the case of Cc1cccc(NC(=O)c2sc3nc4c(cc3c2N)C(=O)CCC4)c1, the growth is reported as 29.3% (inactive). C=C1CCC2C3(C)COC(c4cccc(Cl)c4)OC3CCC2(C)C1/C=C/C1=CCOC1=O (stereo not drawn) was tested, and the growth was 28.9% (inactive). COC(=O)[C@H](C(C)C)n1c(=O)c2cc(OC)c(OC)cc2c2cnc3[nH]ccc3c21 was tested, and the growth was 41.4% (inactive). In the case of O=C(/C=C/c1cc2ccccc2[nH]c1=O)/C=C/c1cc2ccccc2[nH]c1=O, the growth is reported as -71.1% (active). For CC1=C(NCCN2CCCC2)C(=O)c2c(OCc3cccc(Cl)c3)cccc2C1=O, the growth was 43.9% (inactive). With Cn1c2ccccc2c2c3c(c4c5ccccc5[nH]c4c21)C(=O)N(N)C3=O the growth was 40.7% (inactive). With C/C=C/C(N)=O the growth was 98.4% (inactive). For CN1CCN(Cc2ccc(NC(=O)c3[nH]ncc3Nc3ncnc4c3CCC4)cc2)CC1, the growth was 5.79% (active). With COc1cc(OC)c(/C=C/c2cc[n+](C)c3ccccc23)c(OC)c1 the growth was 11.4% (inactive). For Clc1cccc(Nc2nc(Nc3cnc4ccccc4c3)c3[nH]cnc3n2)c1, the growth was 76.4% (inactive). With Oc1ccccc1/C=N/Nc1ccc2ccccc2n1 the growth was 22.3% (inactive). With COc1ccc(/C=C2\N=C3Sc4cc(Cl)ccc4C(=O)N3C2=O)cc1 the growth was 104% (inactive). With Cc1cc(N/N=C/c2nc(-c3ccc(Cl)cc3)oc2C)c2cc(Cl)ccc2n1 the growth was -47.1% (active). With NS(=O)(=O)c1ccc(Nc2nc3n[nH]c(Nc4ccccc4)c3c(=O)[nH]2)cc1 the growth was 112% (inactive). For O=C(Nc1ccc(Nc2cc(Nc3ccccc3)ncn2)cc1)Nc1cc(C(F)(F)F)ccc1F, the growth was 63.7% (inactive). In the case of Nc1cccc(-c2nc3sccn3c2-c2ccnc(NCCCNS(=O)(=O)c3ccc(C(F)(F)F)cc3)n2)c1, the growth is reported as 3.07% (active). O=C(Nc1ccc(F)cc1)Nc1ccc(CCO)cc1 was tested, and the growth was 94.7% (inactive). For COc1ccc(CCN2CCCn3c2nc2ccccc2c3=O)cc1, the growth was 14.3% (inactive). With CCOC(=O)/C=C/C(=O)[C@H](CC(C)C)NC(=O)[C@H](Cc1ccccc1)NC(=O)OCc1ccccc1 the growth was 47.6% (inactive). In the case of Cn1c2c(Cl)c(Cl)ccc2c2ccn3c(=O)c4ccccc4nc3c21, the growth is reported as 90% (inactive). For C[C@@H]1CC[C@@H]2[C@@H]1[C@H](OC(=O)/C=C/c1ccccc1)[C@]1(C3CCCCC3)C[C@@H](OC(=O)CO)[C@@]2(C)O1, the growth was 52% (inactive). CC#Cc1nc2ccccc2c(=O)[nH]1 was tested, and the growth was 41.1% (inactive). In the case of CCCCN(CC)CCCCCCCCCCN1CCCc2cc(OC)ccc21, the growth is reported as 69.7% (inactive). With CC[C@H](Nc1nc(N)nc(C)c1C#N)c1nc2cccc(NCc3ccc(C(=O)NO)cc3)c2c(=O)n1-c1ccccc1 the growth was -50.5% (active). OC(c1cccc(C(F)(F)F)c1)c1cnccc1NC1CCCCCC1 (stereo not drawn) was tested, and the growth was 14.4% (inactive). With CC(=O)Nc1ccc2c(c1)c(NC(C)=O)nn2C(=O)Nc1ccc(Cc2ccccc2)cc1 the growth was 61% (inactive). With COc1cc(/C=N/N(C)C)ccc1O the growth was 101% (inactive). For CCC(c1ccccc1)C(CC)c1ccc(O)c(O)c1 (stereo not drawn), the growth was 88.2% (inactive). In the case of COc1cc(C2CC(=O)c3c(C)nn(-c4nc5ccccc5[nH]4)c3C2)cc(OC)c1OC (stereo not drawn), the growth is reported as 68.7% (inactive). COc1ccc(S(=O)(=O)NCCCNc2cc(-c3c(-c4cccc(OC)c4)nc4sccn34)ccn2)cc1 was tested, and the growth was 47.3% (inactive). With COc1cccc(-c2cn3c(ccc4ccccc43)n2)c1 the growth was 40.6% (inactive). COC(=S)SCN(CSC(=S)OC)c1ccc(Cl)cc1 was tested, and the growth was 79.7% (inactive). With COc1nc2c(cc1S(=O)(=O)c1ccccc1)CCc1c-2cnn1-c1ccc(Cl)cc1 the growth was 88.1% (inactive). O=c1ccc2cc3ccccc3cc2[nH]1 was tested, and the growth was 99.2% (inactive). COc1cnc2c(c1)C(=O)c1c-2n(CCCN2CCNCC2)c(=O)c2cc([N+](=O)[O-])ccc12 was tested, and the growth was -93.6% (active). In the case of CC1=N/C(=C\c2cccc(Br)c2)C(=O)O1, the growth is reported as 103% (inactive). O=C(Nc1nc(-c2ccccc2)cc(-c2ccc(Cl)cc2)n1)c1ccncc1 was tested, and the growth was 87.6% (inactive).
